Results on 13 molecules are retold here after PubChem BioAssay (NCI).

Compounds without any hit were thinned out: in the full panel of roughly 83,000, 20% have a hit.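 48-hour exposure, single concentration, 96-well plates; percent growth endpoint where 0 means no net growth. Active: below 10.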 Activity calls are given as the source filed them.

The subject of this experiment is OVCAR-8 ovarian. In words: NCI-60 one-dose screen, 48 h (100 = growth as untreated, 0 = no growth, -100 = all killed). As to conditions: 10 µM unless noted.
For the molecule `O=C1c2ccccc2C(=Cc2ccccc2)c2ccccc21`, the growth is 21.6% (inactive).
Then `N#CC1=C(N)Oc2c(sc3c(F)cccc23)C1c1ccc(Cl)cc1` (stereo not drawn), with 42.8% (inactive); and `O=C(Nc1ccc(/C=C2\SC(=O)N(Cc3ccc(OC(F)(F)F)cc3)C2=O)cc1)c1ccc(Cl)c([N+](=O)[O-])c1`, with 87.5% (inactive).
As to `C[C@@H](C(=O)O)c1ccc2c3cc(Cl)ccc3n(Cc3cc(=O)oc4ccc(Cl)cc34)c2c1`, the growth is 105% (inactive).
Regarding `Cn1c(=O)c2c(nc(Br)n2CC(=O)Nc2ccc(F)cc2)n(C)c1=O`, the growth was 103% (inactive).
Turning to `COC(=O)C(N)CSC(c1ccccc1)(c1ccccc1)c1ccccc1` (stereo not drawn), the growth is 36.8% (inactive).
As for `NS(=O)(=O)c1ccc(CCNC(=O)/C=C/c2ccc(Cl)cc2)cc1`, the growth was 95.1% (inactive).
Consider `C[C@H]1[C@H]2C3=CC[C@@H]4[C@@]5(C)C/C(=C/c6ccco6)C(=O)C(C)(C)[C@@H]5CC[C@@]4(C)[C@]3(C)CC[C@@]2(C(=O)N2CCOCC2)CC[C@@H]1C`, for which the growth is 54.7% (inactive).
Then `COC1=C(Br)C(=O)C(OC)=C(Br)C1=O`, with 105% (inactive); and `Cn1cc(-c2csc(-c3cn(CCN)c4ccc(F)cc34)n2)c2cccnc21`, with 72.1% (inactive).
On to `O=C1/C(=C\c2ccco2)SC(=S)N1CCc1ccc(O)cc1`, for which the growth was 102% (inactive).
Regarding `COc1cccc(-c2nn(-c3ccccc3)cc2-c2ccnc(NCCNS(=O)(=O)c3ccccc3)c2)c1`, the growth was 27.7% (inactive).
Take `C[C@]12CC[C@@H]3c4ccc(O)cc4CC[C@H]3[C@@H]1C[C@H](O)[C@@H]2O`: the growth was 103% (inactive).
